In the library only some 2.5% were active in any assay of this set; here they are far more common.
Cruzain inh noDet: qHTS Assay for Promiscuous and Specific Inhibitors of Cruzain (without detergent); 200,000 tested, 2.3% active; Cruzipain (Trypanosoma cruzi), P25779; Potency, µM, actives largely listed as inhibitors; purified cruzain, Z-FR-AMC fluorescence, no detergent; AID 1476, 2009; note: nearly all actives have a fitted effect of over 40% in size
Target sequence (P25779 123-467 limits assumed): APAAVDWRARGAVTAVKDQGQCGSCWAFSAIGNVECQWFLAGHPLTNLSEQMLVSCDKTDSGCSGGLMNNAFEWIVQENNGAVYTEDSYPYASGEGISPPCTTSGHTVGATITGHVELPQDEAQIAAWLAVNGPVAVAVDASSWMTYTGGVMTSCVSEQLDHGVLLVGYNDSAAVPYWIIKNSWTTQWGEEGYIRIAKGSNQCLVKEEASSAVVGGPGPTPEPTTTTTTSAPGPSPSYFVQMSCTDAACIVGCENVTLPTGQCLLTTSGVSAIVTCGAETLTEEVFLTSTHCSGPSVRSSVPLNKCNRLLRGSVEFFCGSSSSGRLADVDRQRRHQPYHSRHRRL
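Purified cruzain at 1.5 nM, pre-incubated 15 min with compound at room temperature in 100 mM sodium acetate pH 5.5, 5 mM DTT, 0.00005% Triton X-100. Reaction started with 2 uM Z-FR-AMC; AMC fluorescence increase over 60 s gives rate.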
Cruzain Triton: qHTS Assay for Promiscuous and Specific Inhibitors of Cruzain (with detergent). Cruzipain (Trypanosoma cruzi), P25779. purified cruzain, Z-FR-AMC fluorescence, 0.01% Triton. Potency, µM, usual class: inhibitors. 200,000 tested, 0.43% active. AID 1478, 2009; note: nearly all actives have a fitted effect of over 40% in size
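Compounds were screened in titration against cruzain (1.5 nM) with 0.01% Triton X-100 to counter colloidal aggregation. Activity was the AMC fluorescence increase over 60 s after adding 2 uM Z-FR-AMC at pH 5.5.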
A number is an active result; . = inactive; ? = inconclusive; ! = not confirmed by another sample. Calls come from the whole dose curve; as a rule, active = well fitted curve in the direction sought with a large enough effect; inconclusive = small, poorly fitted or top-dose-only effect, or another doubt; inactive = no such curve, though single readings can be large; an effect the other way counts as inactive or inconclusive.

SMILES	Cruzain inh noDet	Cruzain Triton
Nc1nc(-c2ccc(Cl)cc2Cl)cn1N	.	.
CC(=O)c1ccc(N2C(=O)N(Cc3ccc(F)cc3)c3ccccc3S2(=O)=O)cc1	.	.
CC1(C)Cc2c(C#N)c(SCC(=O)c3ccccc3)nc(N3CCOCC3)c2CS1	25µM	.
COc1ccc2c(c1)c(CC(=O)Nc1cc(C)ccc1C)c(C)n2C(=O)c1ccc(Cl)cc1	13µM	.
COc1ccccc1NS(=O)(=O)c1cccc(C(=O)N/N=C/c2c(C)nn(-c3ccccc3)c2N2CCCC2)c1	.	.
CC(=O)c1c(C)oc2c1cc(NS(=O)(=O)c1ccc(Cl)c(C)c1)c1ccccc12	.	.
COc1ccc(Cn2c(SCc3ccc(C(=O)NC4CCCCC4)cc3)nc3ccncc32)cc1	.	.
O=C(Oc1ccc2c(=O)c(Oc3ccc4ccccc4c3)coc2c1)c1cncc(Br)c1	3.2µM	.
Cc1cccc(NC(=O)CSc2nc3ccc(NC(=O)c4ccccc4)cc3s2)c1	.	.
CN1CCN(c2oc(/C=C/c3ccc(F)cc3)nc2C#N)CC1	25.1µM	25.1µM
COc1ccc(Nc2cc(C(=O)NCc3ccco3)c3ccccc3n2)cc1	13µM	.
O=C(Nc1nc2c(F)cc(F)cc2s1)c1ccc(S(=O)(=O)N2CCc3ccccc32)cc1	.	.
Cc1cccc(-c2nnc3n2N=C(c2ccc(Br)cc2)CS3)c1	.	.
COc1ccc(OC)c(NC(=O)c2nc(SCc3ccc(F)cc3)ncc2Cl)c1	.	.
O=C(O)c1c[nH]c2c(ccc3[nH]cc(C(=O)O)c(=O)c32)c1=O	.	.
COc1ccc(-n2nnnc2SCC(=O)c2ccc3c(c2)OCCO3)c(OC)c1	?	.
COc1cccc(C(=O)Nc2nc(-c3ccc(Br)cc3)ns2)c1	25µM	.
COc1ccc(C(=O)N2CCN(c3cccc(Cl)c3)CC2)cc1	.	.
COc1cccc(NC(=O)Cn2c(=O)n(Cc3ccc(F)cc3)c(=O)c3sc4ccccc4c32)c1	.	.
CCCOc1cc(N(CC)CC)ccc1/C=C(/C#N)c1nc2ccc(C)cc2[nH]1	20µM	.
CCCCCCc1cc2cc(S(=O)(=O)c3ccc(F)c(Cl)c3)c(=O)oc2cc1O	20µM	.
COc1ccc(OC)c(NCc2cccn2-c2nnc(N3CCC(C)CC3)s2)c1	.	.
COc1ccc(-c2noc(-c3ccc(N4CCOCC4)c([N+](=O)[O-])c3)n2)cc1OC	.	.
CCN(C(=O)c1c(C)oc2ncn(CC(C)C)c(=O)c12)c1cccc(Cl)c1	.	.
CCCCCc1ccc(-c2ccc(/C=C/C(N)=O)cc2)nc1	12.6µM	.
SMILES	Cruzain inh noDet	Cruzain Triton
CN1C(C)(C)CC(=NOC(=O)c2ccccc2)CC1(C)C	.	.
NC(CCl)=N[C@H]1CN2CCC1CC2	.	.
Cc1ccc(-c2nc3ccccc3o2)cc1NC(=S)NC(=O)c1cccs1	?	.
COc1cccc(C2CC(c3cccs3)=NN2C(=O)CSc2nc3ccccc3s2)c1OC (centres undefined)	13µM	?
CCCCCCc1cc2cc(-c3nnc(-c4ccc(C)cc4)o3)c(=O)oc2cc1O	.	.
CCOC(=O)c1ccc(NC(=O)CSc2ncc(S(=O)(=O)c3ccc(C)c(Cl)c3)c(=O)[nH]2)cc1	?	28µM
N#C/C(C(=O)NCc1ccccc1)=C1/N=C(NC(=O)c2cccs2)c2ccccc21	25.1µM	.
Cc1ccc(C(=O)Nc2ccc(C(=O)O)cc2)cc1S(=O)(=O)N1CCC(C)CC1	.	.
CC(=O)N1CC[n+]2c(-c3ccc(Cl)cc3)csc21	.	?
O=C(NC1=NCCS1)c1cc(-c2ccc(-c3ccccc3)cc2)nc2ccccc12	7.9µM	.
CCCCn1c(Nc2ccccc2)nc2ccccc21	.	.
CN1C(=O)/C(=N/OC(=O)c2ccccc2)c2ccccc21	6.3µM	4.5µM
O=S(=O)(Nc1cccc(Cl)c1)c1ccc2[nH]c3c(c2c1)CCCCCC3	.	.
Cc1csc(NC(=O)CSc2nnc(C)s2)n1	.	.
COc1ccccc1-c1cc(-c2cc(Cl)ccc2O)n[nH]1	25µM	.
Cc1ccc(-c2csc3nnc(SCC(=O)N4CCN(Cc5ccccc5)CC4)n23)cc1	20µM	.
C[N+]1(C)CCC[C@H]1C(=O)[O-]	.	.
O=c1cc(-c2cccc(O)c2O)oc2ccccc12	.	.
O=C(Cn1cc(SCc2ccccc2F)c2ccccc21)N1CCCCC1	.	.
Cc1csc(NC(=O)CSc2nnc(NC(=O)COc3ccccc3)s2)n1	7.94µM	.
CN(C)CCCNc1c2c(nc3ccc(Cl)cc13)CCCC2	.	.
Cc1cc(OCc2ccc(C(=O)NN=C3CCCC3)cc2)ccc1Cl	?	.
COC(=O)CC1C(C)(C)C(OC(C)=O)[C@@]2(O)C=C3C4CC(=O)OC(c5ccoc5)[C@]4(C)CCC3[C@@]1(C)C2=O (some centres undefined)	.	.
Cc1cc2c(cc1S(=O)(=O)N(CCN(C)C)Cc1ccco1)OCC(=O)N2	.	.
O=C(Nc1nc(-c2cccs2)c(-c2cccs2)s1)C1(c2ccccc2)CC1	10µM	.
SMILES	Cruzain inh noDet	Cruzain Triton
Cc1cc2cc(CNS(=O)(=O)c3ccc4ccccc4c3)ccc2n1C	25.1µM	.
N#C/C(=C/c1ccc(N2CCCC2)c([N+](=O)[O-])c1)c1nc2ccccc2[nH]1	.	.
COc1ccc2c3c([nH]c2c1)C(C)=NCC3	10µM!	.
Cc1ccccc1NC(=O)c1ccc2c(c1)c(C)c(C)n2Cc1ccccc1	.	.
COC(=O)c1ccc(CSc2nc3c([nH]c4ccccc43)c(=O)n2-c2cccc(Cl)c2)o1	.	.
CCC(CC)c1nnc(NC(=O)c2cccc(S(=O)(=O)N3CCc4ccccc43)c2)s1	?	.
CC(=O)O[C@](C)(CCC=C(C)C)C1CC=C(C)CC1 (some centres undefined)	.	.
O=C(NCCCN1CCCCCC1)c1ccc2c(c1)sc1nc(-c3ccccc3)cn12	.	.
Cc1ccc(NC(=O)COC(=O)C(CC(C)C)N2C(=O)C3CC=CCC3C2=O)c(C)c1 (centres undefined)	.	25.1µM
COC(=O)Cn1c(=NC(=O)c2nc3ccccc3s2)sc2cc(S(C)(=O)=O)ccc21	.	.
O=C(CN1C(=O)C2(SCC(=O)N2c2ccc(F)c(F)c2)c2ccccc21)Nc1cccc(Cl)c1 (centres undefined)	?	.
COC(=O)c1n[nH]c2ccccc12	.	.
O=C(O)CS(=O)(=O)C(c1ccccc1)c1ccccc1	.	.
COc1cccc(-c2nccc(NCc3ccc(OC)cc3OC)n2)c1	.	.
CCOC(=O)c1cnc(-n2nc(C)cc2C)nc1NNc1nc(-c2ccccc2)cc(-c2ccccc2)n1	20µM	.
COc1ccc2c(c1)c(CC(=O)Nc1c(C)cccc1C)c(C)n2C(=O)c1ccc(Cl)cc1	.	.
COc1ccc(NC(=O)C2CCN(S(=O)(=O)c3c(C)noc3/C=C/c3cccs3)CC2)cc1Cl	10µM	.
